Bioassay records deposited in PubChem BioAssay by National Center for Advancing Translational Sciences (NCATS).
SMN2 splice up: SMN2 splice variant enhancement | HEK293 SMN2-luciferase splicing reporter, luminescence, 30-36 h | Potency, µM (series often up to 46.1 µM), without a hit: at the highest dose activity change, positive = activation, hits mostly activators | 210,000 compounds, 2.8% hits; also: % of control where 0% means no effect; nearly all actives have a fitted effect of over 55% in size
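HEK293 cells carry an SMN2 minigene-luciferase reporter in which exon 7 inclusion puts luciferase in frame. Cells were seeded at 2000 cells/well, attached for 10-12 hours, then exposed to compounds for 30-36 hours at 37C before ONE-Glo luminescence.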
NPC1 promoter act: activators of NPC1 promoter; Huh7 NPC1 promoter luciferase reporter, 24 h; Potency, µM (top dose mostly 9.22 µM), inactives show at the highest dose activation, hits mostly activators; AID 485313; 320,000 compounds, 2.4% hits; also: % of control where 0% means no effect; nearly all actives have a fitted effect of over 60% in size
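Cells: Huh7 expressing luciferase under the NPC1 promoter, 1500/well. Seeded 2 h, compound added, incubated 24 h at 37 °C. Luciferase reagent, 10 min ambient, then luminescence.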
Rab9 promoter act: activators of Rab9 promoter. Huh7 Rab9 promoter-luciferase reporter, luminescence, 24 h. 320,000 compounds, 2.8% hits. Potency, µM (series often up to 9.22 µM), for inactives: top-dose activation, negative = inhibition, usual class: activators; also: % of control where 0% means no effect; nearly all actives have a fitted effect of over 60% in size
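Using Huh7 cells stably transfected with Rab9 promoter–luciferase, compounds were incubated 24 h at 37 °C, 5% CO2; luciferase luminescence was read 10 min after reagent addition.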
FLuc counter: counter-screen for miR-21 project: firefly luciferase inhibitors or activators | 360,000 compounds, 6.9% hits | purified FLuc, Km substrates, luminescence inhibition | AID 588342 | Potency, µM (series often up to 57.5 µM), without a hit: at the highest dose activity change, negative = inhibition, hits mostly inhibitors;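 also: plate controls were vehicle for no effect and reference inhibitor for full effect; nearly all actives have a fitted effect of over 55% in size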
Target sequence (P08659 whole entry, looked up): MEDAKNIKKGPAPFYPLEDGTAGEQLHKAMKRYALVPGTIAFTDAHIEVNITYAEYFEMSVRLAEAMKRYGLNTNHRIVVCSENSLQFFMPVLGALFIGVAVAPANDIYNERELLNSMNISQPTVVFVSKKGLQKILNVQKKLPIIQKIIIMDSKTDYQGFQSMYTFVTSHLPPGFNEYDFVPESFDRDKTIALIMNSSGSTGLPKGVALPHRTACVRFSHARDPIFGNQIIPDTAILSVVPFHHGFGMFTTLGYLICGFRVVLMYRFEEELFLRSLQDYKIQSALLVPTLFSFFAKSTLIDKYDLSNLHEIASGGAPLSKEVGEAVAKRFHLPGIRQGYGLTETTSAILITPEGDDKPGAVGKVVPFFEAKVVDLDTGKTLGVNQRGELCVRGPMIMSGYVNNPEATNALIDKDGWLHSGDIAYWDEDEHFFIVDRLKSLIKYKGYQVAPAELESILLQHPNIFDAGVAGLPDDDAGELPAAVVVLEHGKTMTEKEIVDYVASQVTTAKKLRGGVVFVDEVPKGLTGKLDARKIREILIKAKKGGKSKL
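Purified P. pyralis luciferase (10nM final) with 10uM D-luciferin and 10uM ATP (Km levels) in 50mM Tris acetate pH 7.5, 10mM Mg acetate, 0.01% Tween-20, 0.05% BSA; qHTS 6-point titration, ~60 µM downward; luminescence read.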
Luc counter: Kinase-Glo luciferase inhibition (counter-screen). Q27757. Kinase-Glo luciferase, ATP luminescence, 8 min. Potency, µM (top dose mostly 38.3 µM), without a hit: at the top dose activity change, negative = inhibition, hits mostly inhibitors. 200,000 compounds, 0.28% hits. AID 1379; also: % is scaled to controls: 0 for no effect and ±100 for the full control effect; nearly all actives have a fitted effect of over 60% in size
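Kinase-Glo luciferase light output from ATP and luciferin was measured with 10 uM ATP, within the enzyme's linear range. Buffer: 50 mM imidazole pH 7.2, 50 mM KCl, 7 mM MgCl2, 0.01% Tween 20, 0.05% BSA; luminescence read after 8 min at ambient temperature.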
Numbers without * were called inactive; ? = inconclusive; . = not tested or not shown; [ ] = another dose, or the depositor's remark. Compounds with a hit are over-represented: about 7.3% of the library has one in this group of screens. Calls follow the shape of the dose curve; as a rule, active = well fitted curve in the direction sought with a large enough effect; inconclusive = small, poorly fitted or top-dose-only effect, or another doubt; inactive = no such curve, though single readings can be large; an effect the other way counts as inactive or inconclusive. Potency is read from the fitted curve at half-maximal effect.

SMILES	SMN2 splice up	NPC1 promoter act	Rab9 promoter act	FLuc counter	Luc counter
Cn1c(C(=O)NCc2ccc(F)cc2)cc2cc(S(=O)(=O)N3CCCCC3)ccc21	.	.	.	-1%	.
COc1ccc(C(CNC(=O)c2ccco2)N2CCOCC2)cc1 (stereo unspecified)	.	-2%	3%	.	.
Cc1ccccc1OCC(=O)OCc1cc(=O)n2nc(C3CCCCC3)sc2n1	.	.	.	-3%	.
Cn1cccc1C(=O)OCC(=O)Nc1ccc2c(c1)OCO2	?	3.5µM*	2.8µM*	17µM*	-3%
COc1ccc(CNC(=O)CN2C(=O)CSc3ccc(S(=O)(=O)N(C)C)cc32)cc1	.	.	.	0%	.
COc1ccc(-c2ccc(NS(=O)(=O)c3ccc(NC(C)=O)cc3)cc2)nn1	.	.	.	-10%	.
CC(=O)c1ccc(NC(=O)c2ccc(N3CCCC3=O)cc2)cc1	.	1%	-1%	-12%	.
Cc1cc([N+](=O)[O-])ccc1NC(=O)CSc1nccn1C	-27%	.	.	1%	.
CN1CCN(C(=S)c2ccc(-c3cc(Cl)ccc3Cl)o2)CC1	.	3%	2%	17µM*	.
COc1ccccc1OCc1ccc(C(=O)NN)o1	.	0%	1%	?	.
Cc1nc2cc(NCc3nc4ccccc4n3Cc3ccccc3)ccc2n1C	1%	1.1µM*	0.71µM*	0.6µM*	10µM*
COc1ccc(NC(=O)Cn2c(=O)n(-c3cc(C)cc(C)c3)c(=O)c3oc4ccccc4c32)cc1OC	.	.	.	0%	.
COc1ccccc1CCNC(=O)Cn1c(=O)oc2ccccc21	.	-7%	4%	15µM*	.
CCOc1ccccc1C1N=C(c2ccc(OC)cc2)CC(c2ccccc2O)N1 (stereo unspecified)	.	?	?	19µM*	0%
Cc1ccc(-n2nc(C)c3c(C(=O)NCc4ccc(F)cc4)cc(C)nc32)cc1	.	.	.	0%	.
NC(=O)[C@@H]1CCCN1Cc1ccc2c(c1)OCO2	-5%[9.22 µM]	.	.	.	-10%[7.66 µM]
CN(C)C1C(=O)C(C(N)=O)C(=O)C2(O)C(=O)C3C(=O)c4c(O)ccc(Cl)c4C(O)C3CC12 (stereo unspecified)	.	.	.	.	0%[39.9 µM]
O=[N+]([O-])c1ccc(O)c(C2=NNC(c3ccccc3F)C2)c1 (stereo unspecified)	.	1µM*	0.32µM*	3.4µM*	.
CCOc1cc(C(=O)Nc2cc(C)ccn2)cc(OCC)c1OCC	-6%	0%	1%	4%	-2%
COc1ccccc1CNC(=O)COc1ccccc1C(=O)c1cnn(-c2ccccc2)c1	.	16%	17%	9.5µM*	.
O=C1NC(=O)/C(=C/c2ccc(O)cc2)S1	.	30%	?	15µM*	4%
Cc1cc(C(=O)N2CCc3c([nH]c4ccccc34)C2c2cccc(Cl)c2)nn1C (stereo unspecified)	.	1%	-1%	-10%	-1%
Cc1ccc(-n2ncc3c(NCc4ccco4)ncnc32)c(C)c1	-1%	8%	-4%	-12%	2%
C=CCOc1ccc(C(=O)NC2CCCCC2)cc1	.	?	?	12µM*	-9%
Cc1cc(N/N=C/c2ccc(O)cc2O)c2ccccc2n1	.	9%	0%	1%	.
SMILES	SMN2 splice up	NPC1 promoter act	Rab9 promoter act	FLuc counter	Luc counter
O=C(Nc1nc2ccccc2[nH]1)c1ccc([N+](=O)[O-])cc1	2.5µM*	1µM*	0.56µM*	?	-21%
CC1CCc2c(sc(NC(=O)CSc3nc(N)cc(=O)[nH]3)c2C(N)=O)C1 (stereo unspecified)	.	-7%	-4%	17µM*	.
COc1cccc(Cn2c(=O)n(CC3CCC(C(=O)N4CCCCC4)CC3)c(=O)c3sccc32)c1 (stereo unspecified)	.	.	.	-13%	.
COc1cccc2cc(C(=O)NCc3ccc(F)cc3)c(=N)oc12	.	0%	-2%	8.5µM*	.
O=C(NCC1CCCO1)c1ccc2nc(N3CCCCC3)sc2c1 (stereo unspecified)	0%	2µM*	?	17µM*	-3%
Brc1ccc(N=NNc2ccccc2)cc1	.	?	?	6µM*	.
COc1ccc(C(=O)NCCONC(=O)c2ccc(OC)cc2)cc1	.	-2%	-1%	-3%	.
Cc1cc(N=Cc2c(CO)cnc(C)c2O)c(N=Cc2c(CO)cnc(C)c2O)cc1C.[Zn]	-15%[9.22 µM]	.	.	.	-2%[7.66 µM]
COc1ccccc1C(=O)Nc1ccc2c(c1)OCO2	18%	?	2.5µM*	13µM*	-29%
Oc1cccc(/C=N/Nc2cc(N3CCCC3)nc(N3CCCC3)n2)c1	-18%	-1%	0%	13µM*	-1%
Cc1ccc(N2C(=O)CC3(CCCC3)CC2=O)cc1	.	2%	12%	11µM*	.
Cc1ccc(-n2ncc(C(=O)N3CCCCC3)c2C2CCN(C(=O)OC(C)(C)C)CC2)c(C)c1	.	.	.	5%	.
COc1ccccc1CNC(=O)c1cc2cccc3c2n1CC(C)S3 (stereo unspecified)	.	.	.	-8%	.
COc1ccc(-c2cc(C)nc3c(-c4ccc(OC)c(OC)c4)c(C)nn23)cc1	3%	.	.	6%	.
COc1ccc(C)cc1NC(=O)c1cc2ccccc2o1	17%	5%	-1%	15µM*	-3%
COC1(C(F)(F)F)NC(=O)N(c2ccc(F)cc2)C1=O (stereo unspecified)	0%	.	.	1%	.
Cc1ccc(C(=O)NC2CCc3ccccc3C2=O)cc1 (stereo unspecified)	13µM*	2.5µM*	2.2µM*	12µM*	-7%
CCOC(=O)c1ccc(-c2ccc(CO)o2)cc1	7.9µM*	1.1µM*	1.6µM*	11µM*	-4%
O=C(OCc1csc(-c2ccccc2)n1)C1=NN(c2ccccc2)C(=O)CC1	.	12%	14%	?	.
Nc1nc2ccccc2n1C(=O)c1ccc(F)cc1	.	0.5µM*	0.28µM*	1.3µM*	?
COc1ccc(N2CCN(C(=O)c3ccc4c(c3)N(Cc3ccc(F)cc3)C(=O)c3ccccc3S4=O)CC2)cc1 (stereo unspecified)	-7%	.	.	-1%	.
COc1ccccc1OCCn1cc(/C=N/NC(N)=S)c2ccccc21	-9%	1%	-7%	-6%	2%
COc1ccc(-c2nc(-c3cccc(C)c3)no2)cc1OC	13µM*	0.79µM*	4.5µM*	4.3µM*	0%
N#Cc1c(NC(=S)NC(=O)c2ccccc2)sc2c1CCC2	-17%	19%	?	-17%	2%
CCN(C(=O)c1cc2cc3ccc(OC)cc3nc2o1)c1cccc(C)c1	-4%	.	.	-17%	.
O=C(c1cc(-c2cccc(Cl)c2)nc2ccccc12)N1CCCC1	.	-4%	4%	17µM*	.
Oc1cc(NCc2cccnc2)ccc1-c1nc2ccccc2o1	11µM*	1.4µM*	?	7.6µM*	-1%
Cc1ccc(C(=O)OCC(=O)NCCNC(=O)COC(=O)c2ccc(C)s2)s1	.	-8%	-1%	4%	.
CC(C)C(NC(=O)c1ccco1)C(=O)OCC(=O)c1ccccc1 (stereo unspecified)	.	0%	6%	17µM*	.
CCn1c(C)nc2cc(C(=O)N/N=C/c3ccccc3)ccc21	18µM*	3.2µM*	3.5µM*	21µM*	0%
